# Bioassay records: PubChem BioAssay, The Scripps Research Institute Molecular Screening Center
# GPR151 activ: activates the human receptor GPR151 | PathHunter beta-arrestin GPR151 cells, luminescence | activation, % at 11.2 µM | 650,000 compounds, 1% hits | AID 1508602; in the data active = activation above about 4.9%
# MITF primary: human MITF inhibition, primary screen | O75030 | AlphaScreen MITF homodimerization, bead proximity signal | inhibition, % at 2.6 µM | 650,000 compounds, 0.91% hits; in the data active = inhibition above about 50%
# TEAD-YAP block: TEAD-YAP interaction inhibition. 640,000 compounds, 1.4% hits. inhibition, % at 9.12 µM. AID 1259422. HEK-TIYL cells, TEAD-Gal4/YAP UAS-luciferase luminescence; in the data active = inhibition above about 32%
# FBW7 activator: activators of human E3 ligase FBW7; Q969H0; AlphaScreen FBW7–phospho-cyclin E peptide binding, activator screen; normalized activity (activation), % at 26.1 µM; 650,000 compounds, 0.13% hits; AID 1259310; in the data active = normalized activity above about 1.9%;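 also: purified mutant Fbw7 with reduced substrate affinity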
# Target sequence (Q969H0 whole entry, looked up): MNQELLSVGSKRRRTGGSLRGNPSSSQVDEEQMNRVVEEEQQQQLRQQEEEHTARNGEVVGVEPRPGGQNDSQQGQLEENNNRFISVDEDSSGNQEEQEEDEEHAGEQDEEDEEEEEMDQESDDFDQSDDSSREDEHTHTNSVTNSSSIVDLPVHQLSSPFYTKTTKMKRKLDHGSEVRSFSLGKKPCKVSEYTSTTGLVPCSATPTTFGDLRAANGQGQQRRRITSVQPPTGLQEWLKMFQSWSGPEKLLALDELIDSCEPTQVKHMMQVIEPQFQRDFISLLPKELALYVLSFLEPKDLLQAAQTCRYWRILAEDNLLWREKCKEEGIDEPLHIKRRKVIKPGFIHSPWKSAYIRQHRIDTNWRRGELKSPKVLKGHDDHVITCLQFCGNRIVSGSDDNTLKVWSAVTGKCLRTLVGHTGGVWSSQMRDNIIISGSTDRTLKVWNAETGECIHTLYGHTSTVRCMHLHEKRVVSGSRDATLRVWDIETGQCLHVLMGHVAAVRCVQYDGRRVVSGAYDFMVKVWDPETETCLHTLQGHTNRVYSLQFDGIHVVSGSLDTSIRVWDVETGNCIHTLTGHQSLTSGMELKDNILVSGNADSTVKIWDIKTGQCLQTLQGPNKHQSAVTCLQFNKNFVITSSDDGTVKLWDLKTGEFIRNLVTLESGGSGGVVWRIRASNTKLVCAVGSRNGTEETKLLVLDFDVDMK
# GPR151 conf act: confirmation of human GPR151 activators. shares compounds with GPR151 activ. GPR151 PathHunter beta-arrestin cells, luminescence, 90 min; % of EA-reagent control over plate median. activation, % at 11.2 µM. 6,700 tested, under 10 active. AID 1508609;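 active = mean percent activation across replicates above the confirmation screen cutoff of 4.91%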
# GPR119 counter: activates human GPR119 in a GPR151 counter-screen | shares compounds with GPR151 activ | GPR119 PathHunter beta-arrestin cells, luminescence, 90 min; 0 = compound-well median, 100 = enzyme-acceptor control | activation, % at 11.2 µM | 6,700 compounds, 0.3% hits | AID 1508611;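 active = mean percent activation in the counterscreen above 29.09%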;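 also: counterscreen on off-target GPR119 to flag nonselective hits from the GPR151 activator screen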
# Numbers stand for hits; . = inactive; / = not tested or not shown; ! = repeats disagree. The list is not random: actives were taken first. Their share in the collection is about 3.5%.
SMILES,GPR151 activ,MITF primary,TEAD-YAP block,FBW7 activator,GPR151 conf act,GPR119 counter
CN1CCN(CCCCOc2cccc([N+](=O)[O-])c2)CC1,5.6,.,.,.,.,.
Cc1cc(=O)n2nc(N3CCCC3C(=O)NCCCN3CCCCC3)sc2n1 (stereo not drawn),5.0,.,.,.,.,.
CCOC(=O)C1(CC2CCCCO2)CCN(C(=O)CSc2ncccn2)CC1 (stereo not drawn),4.9,.,.,.,.,.
CCOc1ccc(CC(=O)NCCc2c(C)[nH]c3c(C)ccc(F)c23)cc1OCC,6.5,.,.,.,.,.
CCOc1cc(/C=C2/N=C(c3ccco3)OC2=O)cc(Cl)c1OS(C)(=O)=O,.,.,.,.,/,/
CC(=O)OC(COc1ccc(Br)cc1)Cn1cnc2ccccc21 (stereo not drawn),.,.,.,.,/,/
O=C(Nc1ccc(I)cc1F)c1ccco1,.,.,.,.,/,/
CC(C)n1c(Nc2ccnn2C)nc2c(Nc3ccc(N4CCOCC4)cc3)ncnc21,5.5,.,.,.,.,.
CCN(CC)c1ccc(/C=C2/C(=O)NC(=O)N(Cc3ccc(F)cc3)C2=O)cc1,11,.,.,.,.,.
CCOC(=O)C1CCN(c2c(N3CCN(c4cccc(Cl)c4)CC3)c(=O)c2=O)CC1,5.2,.,.,.,.,.
COc1ccc(CCN2C(=O)CC(C(=O)Nc3ccc(Cl)cc3)SC2=Nc2ccc(F)cc2)cc1OC (stereo not drawn),5.4,.,.,.,.,.
Cc1ccc(S(=O)(=O)N2CCN(c3ccc([N+](=O)[O-])c(NCc4ccc(C(C)C)cc4)c3)CC2)cc1,.,.,.,.,/,/
Cc1ccc(C(=O)NCc2ccco2)c(Cl)c1,8.7,.,.,.,.,.
CCc1ccc(N2C(=O)C(Cl)=C(Nc3ccc(C(=O)N4CCCC4)cc3)C2=O)cc1,5.2,.,.,.,.,.
Cc1ccc(/C=C/C(=O)Nc2ccc(S(=O)(=O)N3CCCC3)cc2)o1,.,.,.,.,/,/
Nc1nc(F)cc(N2CCCCCC2)n1,.,.,.,.,/,/
Cc1cc2nc(C3CCCN3C(=O)CC3(C)C(=O)N=C4C=CC=CN43)[nH]c2cc1C (stereo not drawn),8.0,.,.,.,.,.
c1csc(-c2nnc(N3CCOCC3)c3ccccc23)c1,5.9,.,.,.,.,.
Cc1c(N/N=C(\C#N)C(=O)c2ccccc2)c(=O)n(-c2ccccc2)n1C,.,.,.,.,/,/
O=C(Nc1nc2ccccc2n1Cc1ccccc1Cl)c1ccccc1,.,.,.,.,/,/
O=[N+]([O-])c1ccccc1CNc1ccc2[nH]ncc2c1,.,.,.,.,/,/
O=C1CCCN1CCCNc1nccc(NC2CC2)n1,5.5,.,.,.,.,.
COc1cc(S(=O)(=O)NCc2ccc3c(c2)OCO3)ccc1Br,.,.,.,.,/,/
Cc1sc2ncnc(N/N=C/c3ccc(-c4ccc(S(N)(=O)=O)cc4)o3)c2c1C,.,.,.,.,/,/
O=C(Nc1cccc2ccccc12)N1CCN(c2ccc(F)cc2)CC1,11,.,.,.,.,.
SMILES,GPR151 activ,MITF primary,TEAD-YAP block,FBW7 activator,GPR151 conf act,GPR119 counter
O=C(NCCCc1ccccc1)C1CCN(C(=O)N2CCOc3ccc(Cl)cc32)CC1,.,.,.,.,/,/
CC1=CC(C)C(CNCCN2CCNCC2)C(C)C1 (stereo not drawn),4.9,.,.,.,.,.
Cc1cc(C)c(C#N)c(Nc2ccc(C3CCCCC3)cc2)n1,.,.,.,.,/,/
CC#CCN1C(=O)NC(CCc2ccccc2)(C2CCN(C(=O)C#CC)CC2)C1=O (stereo not drawn),7.0,.,.,.,.,.
CCOc1cc(C=C2C(=O)NC(=O)NC2=O)ccc1OS(=O)(=O)c1ccc(OC)cc1,6.0,.,.,.,.,.
CCOc1cc(C#N)c(NC(=O)c2ccncc2)cc1OCC,.,.,.,.,/,/
CC1CCC(C(C)C)C(OC(=O)CSc2nnnn2C)C1 (stereo not drawn),.,.,.,.,/,/
N#C/C(=C\C=C\c1ccccc1)C(=O)NCCN1CCOCC1,.,.,.,.,/,/
CC(C)Cn1c(=O)c2c(nc3n2CCS3)n(C)c1=O,.,.,.,.,/,/
CC1CCCN(S(=O)(=O)c2cccc(-c3cn4cccnc4n3)c2)C1 (stereo not drawn),5.0,.,.,.,.,.
Cc1cccc(NC(=O)Nc2nnc(N3CCCCC3)s2)c1,5.6,.,.,.,.,.
CO[C@H]1C=CO[C@@]2(C)Oc3c(C)c(O)c4c(O)c(c(C=NN5CCN(C)CC5)c(O)c4c3C2=O)NC(=O)C(C)=CC=C[C@H](C)[C@H](O)[C@@H](C)[C@@H](O)[C@@H](C)[C@H](OC(C)=O)[C@@H]1C,6.0!,.,/,.,.,.
CCC(C)NC(=O)c1cn(-c2cccc(OC)c2)c(=O)c2ccccc12 (stereo not drawn),5.4,.,.,.,.,.
NC(=O)c1cccc2nc3ccccc3nc12,8.8,.,.,.,.,.
COc1ccc(C(=O)Nc2cccc3ccccc23)cc1OC,.,.,.,.,/,/
CCc1cc2c(cc3c(=O)n(CC(=O)NCc4ccccc4Br)ncn32)s1,6.4,.,.,.,.,.
O=C(Nc1ccccc1)OC1CC2CC1C1CCCC21 (stereo not drawn),.,.,.,.,/,/
CCOC(=O)N1CCN(C(=O)Cn2cc(NC(=O)Cc3ccccc3OC)cn2)CC1,9.1,.,.,.,.,.
COc1ccc(C2SCCN2S(=O)(=O)c2ccc(F)cc2)cc1 (stereo not drawn),.,.,.,.,/,/
COc1cccc(CNC(=O)C(NS(=O)(=O)c2cccc3nsnc23)C(C)C)c1 (stereo not drawn),7.1,.,.,.,.,.
COc1ccc2c(c1)c(C(=O)O)c(C)n2CCc1ccc(OC)c(OC)c1,5.6,.,.,.,.,.
COc1ccc(NC(=O)CNc2cc([N+](=O)[O-])ccc2NCCO)cc1Cl,.,.,.,.,/,/
Cc1ccc(S(=O)(=O)N(CC(N)=O)Cc2cccc(C)c2)cc1,5.2,.,.,.,.,.
CS(=O)(=O)N(CC(=O)N1CCN(c2ccccc2)CC1)Cc1ccc(Cl)cc1,5.0,.,.,.,.,.
CCSc1nc(-c2ccco2)nc2c1c(=O)n(C)c(=O)n2C,6.3,.,.,.,.,.
O=[N+]([O-])c1cc(Br)cc2cc[nH]c12,.,.,.,.,/,/
COc1ccccc1NC(=O)C1CC(=O)OC12CCOC(C)(C)C2 (stereo not drawn),6.5,.,.,.,.,.
Cn1c(SCC(N)=O)nnc1C1CCN(C(=O)NC2CCCCC2)CC1,.,.,.,.,/,/
